Experimental data reported in PubChem BioAssay (NCATS).
Several values for one entry are separate records, joined by “and”; a condition that tells them apart may be missing. Equal values may be shown once. Inconclusive results are not listed. Activity calls are given as the source filed them. Unless noted, the call rests on the fitted dose curve; in most records, active means well fitted curve in the direction sought with a large enough effect; inconclusive means small, poorly fitted or top-dose-only effect, or another doubt; inactive means no such curve, though single readings can be large; an effect the other way counts as inactive or inconclusive.

How the values were obtained:
[1] = Primary qHTS for inhibitors of nuclear receptor binding SET domain protein 2 (NSD2) in an isogenic RCH-ACV NSD2 p.E1099K mutant (9B) (AID 1645876); further: nearly all actives have a fitted effect of over 70% in size; further: potency means the concentration at half of the fitted maximal effect
[2] = Primary qHTS for inhibitors of nuclear receptor binding SET domain protein 2 (NSD2) in an RCH-ACV wild type WT cells (2C) (AID 1645877); further: nearly all actives have a fitted effect of over 70% in size; further: potency means the concentration at half of the fitted maximal effect
[3] = target: Catechol O-methyltransferase (Homo sapiens) (UniProt P21964); experiment: Confirmatory Screen for Target Class Profiling of Small Molecule Inhibitors of Methyltransferases (AID 1745852; calls by dose curve; further: potency means the concentration at half of the fitted maximal effect; on activity change, negative = inhibition: on the % scale 0 is the no-effect control and ±100 the full control effect); conditions: MTase-Glo luminescence, SAH detection, recombinant enzyme; measured here: COMT max response; stronger effect = lower value
Chain of Catechol O-methyltransferase (Homo sapiens) (P21964 whole entry, looked up): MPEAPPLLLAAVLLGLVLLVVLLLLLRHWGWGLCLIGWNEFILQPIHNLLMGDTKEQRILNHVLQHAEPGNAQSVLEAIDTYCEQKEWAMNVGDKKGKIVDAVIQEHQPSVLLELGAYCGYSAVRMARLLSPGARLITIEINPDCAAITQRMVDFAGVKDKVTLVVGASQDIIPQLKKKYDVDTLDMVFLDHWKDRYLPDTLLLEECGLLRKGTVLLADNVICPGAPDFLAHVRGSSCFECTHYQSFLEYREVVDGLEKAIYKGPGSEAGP

[4] = target: Guanidinoacetate N-methyltransferase (Homo sapiens) (UniProt Q14353); experiment: as above; conditions: activity change, negative = inhibition: at 57.3 µM (top of the series) unless noted
[5] = target: Nicotinamide N-methyltransferase (Homo sapiens) (UniProt P40261); experiment: as above; conditions: MTase-Glo luminescence, SAH detection, recombinant enzyme; measured here: NNMT max response; stronger effect = lower value
Chain of Nicotinamide N-methyltransferase (Homo sapiens) (P40261 whole entry, looked up): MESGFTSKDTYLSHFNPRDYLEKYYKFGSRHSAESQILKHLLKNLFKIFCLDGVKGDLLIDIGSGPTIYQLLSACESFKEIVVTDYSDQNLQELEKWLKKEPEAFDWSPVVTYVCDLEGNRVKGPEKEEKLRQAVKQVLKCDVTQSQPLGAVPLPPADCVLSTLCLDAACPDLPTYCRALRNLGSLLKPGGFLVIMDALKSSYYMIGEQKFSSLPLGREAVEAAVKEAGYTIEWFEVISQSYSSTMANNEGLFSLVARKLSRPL

[6] = target: Phenylethanolamine N-methyltransferase (Homo sapiens) (UniProt P11086); experiment: as above; conditions: MTase-Glo luminescence, SAH detection, recombinant enzyme; measured here: PNMT max response; stronger effect = lower value
Chain of Phenylethanolamine N-methyltransferase (Homo sapiens) (P11086 whole entry, looked up): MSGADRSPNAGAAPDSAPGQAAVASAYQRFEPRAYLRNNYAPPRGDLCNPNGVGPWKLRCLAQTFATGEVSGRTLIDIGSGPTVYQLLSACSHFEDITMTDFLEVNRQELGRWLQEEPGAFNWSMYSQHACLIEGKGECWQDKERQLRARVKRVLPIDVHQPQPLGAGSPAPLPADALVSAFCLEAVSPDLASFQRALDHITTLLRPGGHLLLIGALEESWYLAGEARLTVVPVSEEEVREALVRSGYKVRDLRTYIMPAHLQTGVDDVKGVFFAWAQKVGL

[7] = NCATS anti-infectives library activity on HEK293 viability as a counter-qHTS vs the C. elegans viability qHTS (AID 1745854);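 further: HEK293 cells exposed to compounds for 24 hr before the viability read; on the % scale 0 is the no-effect control and ±100 the full control effect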
Method in brief: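 Compound titrations (final up to 41.7 uM) were incubated with HEK293 cells for 24 hr at 37C under 5% CO2. Viable cells were quantified with CellTiter-Glo after 10 min at ambient temperature.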

[8] = NCATS anti-infectives library activity on the primary C. elegans qHTS viability assay (AID 1745855; calls by dose curve)
Method in brief: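 Titration-based screen in worms: eggs hatched overnight in M9, L1 larvae fed TOP10 capsules in S medium with compound, incubated 21 °C for 7 days; fluorescent objects gated by size and intensity at days 0, 3 and 7.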

[9] = Viability counterscreen for antagonist of constitutive androstane receptor (CAR) against the NCATS DSHEA and TCM libraries (AID 1794837);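 further: compound exposure lasted 24 h before viability reading; 0% is about no effect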
Method in brief: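 Viability was measured by CellTiter-Fluor fluorescence (405/540 nm, 1 hr) in HepG2-CYP2B6-hCAR cells. Cells were co-treated 24 hr with 48 uM CITCO (final), antagonist mode, and test substances.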

[10] = Viability counterscreen for agonist of constitutive androstane receptor (CAR) against the NCATS DSHEA and TCM libraries (AID 1794838);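 further: HepG2 cells with CYP2B6 reporter and hCAR plus 0.75 µM PK11195 antagonist; cells exposed to compound for 24 h; 0% is about no effect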
Method in brief: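 Cell viability, from CellTiter-Fluor fluorescence (405/540 nm), was scored after a 24 h, 37C exposure of HepG2 cells carrying CYP2B6 reporter and hCAR to test substances in presence of 0.75 uM PK11195.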

CC1(C)CC[C@]2(C(=O)O)CC[C@]3(C)C(=CCC4[C@@]5(C)C[C@@H](O)[C@H](O)C(CO)(CO)C5CC[C@]43C)C2[C@@H]1O (some centres undefined)
Potency [1]: 8.93 µM (active)
Potency [2]: 8.93 µM (active)
activity [3]: -63.1%
activity change, negative = inhibition [4]: 0% [at 29.8 µM]
activity [5]: 0%
activity [6]: 6.04%

C=C1C(=O)OC2C(OC(=O)C=C(C)C)C(C)=C3C(=O)C=C(C)C3C(O)C12 (centres undefined)
Potency [1]: 10.1 µM (active)
Potency [2]: 3.19 µM (active)
activity [3]: -65.9%
activity change, negative = inhibition [4]: -0.769%
activity [5]: 2.7%
activity [6]: 4.72%

CCCSc1nc(N[C@@H]2C[C@H]2c2ccc(F)c(F)c2)c2nnn([C@@H]3C[C@H](OCCO)[C@@H](O)[C@H]3O)c2n1
Potency [1]: 25.8 µM (active)
Potency [2]: 18.3 µM (active)
activity [3]: -40.7%
Potency [4]: 48.2 µM (active)
activity [5]: -50.5%
activity [6]: -36.5%

COC(=O)CC1OC(C)C2=C(O)c3c(O)cccc3C(=O)C23OC13 (centres undefined)
Potency [1]: 2.84 µM (active)
Potency [2]: 2.01 µM (active)
activity [3]: -4.94%
activity change, negative = inhibition [4]: -3.96%
activity [5]: -0.835%
activity [6]: -0.505%

CCC(=O)N1CCOc2c(cc(-c3ccc(OC)c(OC)c3)cc2OC[C@H]2CCCN(C)C2)C1
Potency [1]: 8.17 µM (active)
Potency [2]: 7.28 µM (active)
activity [3]: -13.1%
activity change, negative = inhibition [4]: -8.77%
activity [5]: -10.5%
activity [6]: -9.1%

c1cc(NC2CCNCC2)nc(-c2cnc3ccccn23)c1
Potency [1]: 1.15 µM (active)
Potency [2]: 1.45 µM (active)
activity [3]: -7.29%
activity change, negative = inhibition [4]: -7.64%
activity [5]: -8.81%
activity [6]: -8.43%

C=C1C(=O)OC2C1CCC1(C)C(O)CCC(=C)C21 (centres undefined)
Potency [1]: 18.3 µM (active)
Potency [2]: 16.3 µM (active)
activity [3]: -62.8%
activity change, negative = inhibition [4]: -2.15%
activity [5]: 1.08%
activity [6]: -1.43%

C=C1C(=O)OC2C1CCC1(C)C(O)CC=C(C)C21 (centres undefined)
Potency [1]: 18.3 µM (active)
Potency [2]: 16.3 µM (active)
activity [3]: -60.3%
activity change, negative = inhibition [4]: -6.03%
activity [5]: -3.54%
activity [6]: -2.19%

C=CC(=O)Nc1ccc(CN2C(=O)N(c3cc(OC)cc(OC)c3)Cc3cnc(Nc4ccc(N5CCN(C)CC5)cc4)nc32)cc1
Potency [1]: 1.46 µM (active)
Potency [2]: 0.817 µM (active)
activity [3]: -18.9%
activity change, negative = inhibition [4]: -0.849%
activity [5]: -1.46%
activity [6]: -2.5%

CCn1c(-c2nonc2N)nc2c(C#CC(C)(C)O)ncc(OCC3CCCNC3)c21 (centres undefined)
Potency [1]: 1.03 µM (active)
Potency [2]: 1.45 µM (active)
activity [3]: -1.89%
activity change, negative = inhibition [4]: 0.279%
activity [5]: -28%
activity [6]: -3.65%

CC[N+]1(C/C2=C/CCCCCC2)CCC(NC(=O)C2c3cc(Cl)ccc3Oc3ccc(Cl)cc32)CC1 (centres undefined)
Potency [1]: 23 µM (active)
Potency [2]: 18.3 µM (active)
activity [3]: -37.4%
activity change, negative = inhibition [4]: 0%
activity [5]: -28%
activity [6]: -2.38%

CCNC(=O)C#Cc1ccc2c(C(=Nc3ccc(CN(C)C)cc3)c3ccccc3)c(O)[nH]c2c1
Potency [1]: 0.512 µM (active)
Potency [2]: 0.0102 µM (active)
activity [3]: -20.9%
activity change, negative = inhibition [4]: -11.9% [at 29.8 µM]
activity [5]: -31%
activity [6]: -19.5%

CN(C)CCOC(C)(c1ccccc1)c1ccc(Cl)cc1 (centres undefined)
Potency [1]: 11.5 µM (active)
Potency [2]: 10.3 µM (active)
activity [3]: -7.63%
activity change, negative = inhibition [4]: -4.69%
activity [5]: -25.2%
activity [6]: -3.91%

CC1CCC(=O)CC(SCC(O)C(=O)O)CCC(=O)O1 (centres undefined)
Potency [2]: inactive

CC(C)C[C@H](CO)Nc1nc(S[C@@H](C)c2ccccc2)nc2nc(N)sc12
Potency [1]: 26.3 µM (active)
activity [3]: -3.51%
activity change, negative = inhibition [4]: 1.87%
activity [5]: -40.8%
activity [6]: -2.5%

CCC(C)C(=O)Oc1cc(C)ccc1C1(COC(=O)C(C)C)CO1 (centres undefined)
Potency [2]: 5.67 µM (active)

C[C@@H]1O[C@@H](O[C@H]2CC[C@@]3(C)C(CC[C@]4(C)C3CC=C3[C@@H]5CC(C)(C)CC[C@]5(C(=O)O[C@@H]5O[C@H](CO)[C@@H](O)[C@H](O)[C@H]5O)CC[C@]34C)[C@]2(C)CO)[C@H](O)[C@H](O[C@@H]2O[C@H](CO)[C@@H](O)[C@H](O)[C@H]2O)[C@H]1O (some centres undefined)
Potency [2]: 3.46 µM (active)

C=C1C(=O)OC2C3=C(C)C(=O)CC3C(C)CC(O)C12 (centres undefined)
Potency [2]: 14.5 µM (active)

O=C(Nc1ncc([N+](=O)[O-])s1)c1ccccc1O
Potency [1]: inactive
outcome [7]: inactive

CC(C)(CO)c1cc2cc(NC(=O)C3(c4ccc5c(c4)OC(F)(F)O5)CC3)c(F)cc2n1CC(O)CO (centres undefined)
Potency [2]: inactive

C=C1C(=O)O[C@H]2CC(=C)[C@H]3CC[C@@](C)(O)[C@@H]3CC12 (some centres undefined)
Potency [1]: 12.9 µM (active)
activity [3]: -86%
activity change, negative = inhibition [4]: 1.75%
activity [5]: 0%
activity [6]: 3.31%

CCC(C)(OC(C)=O)C(=O)O[C@H]1[C@H](OC(C)=O)[C@]2(CO)[C@H](O)[C@H](O)[C@]3(C)C(=CCC4[C@@]5(C)CC[C@H](O[C@@H]6O[C@H](C(=O)O)[C@@H](O)[C@H](O[C@@H]7OC[C@H](O)[C@H](O[C@@H]8OC[C@H](O)[C@H](O)[C@H]8O)[C@H]7O)[C@H]6O[C@@H]6O[C@H](CO)[C@@H](O)[C@H](O)[C@H]6O)C(C)(C)C5CC[C@]43C)[C@@H]2CC1(C)C (some centres undefined)
Potency [2]: 2.44 µM (active)

COc1ccc(CCCN2CCC(COC(c3ccccc3)c3ccccc3)CC2)cc1
Potency [2]: 16.3 µM (active)

CS/C=C/C(=O)O[C@@H]1CCC2=CC(=O)C(=C(C)C)C[C@]2(C)[C@H]1C
Potency [2]: 11.3 µM (active)

C=CC(C)(C)c1[nH]c2ccccc2c1C[C@@H]1NC(=O)[C@H](C)NC1=O
Potency [2]: inactive

CCC[C@H](N[C@H]1CCc2cc(F)cc(F)c2C1)C(=O)Nc1cn(C(C)(C)CNCC(C)(C)C)cn1
Potency [1]: 16.3 µM (active) and 13.2 µM (active)
Potency [2]: 13.2 µM (active)
outcome [7]: inactive
Potency [8]: inactive

CC(=O)C1=C(O)C=C2Oc3c(C(C)=O)c(O)c(C)c(O)c3[C@]2(C)C1=O
Potency [1]: inactive
Potency [2]: inactive
outcome [7]: inactive
outcome [9]: inactive
outcome [10]: inactive

CC(O)C(C)n1ncn(-c2ccc(N3CCN(c4ccc(OCC5COC(Cn6cncn6)(c6ccc(Cl)cc6Cl)O5)cc4)CC3)cc2)c1=O (centres undefined)
Potency [2]: inactive
